From PubChem BioAssay (EPA / NIEHS)
The source holds several records for some structures; these can differ, active in one and inactive in another. Active and inactive are the calls of the source. The calls were made as follows: active = hit-call score of the fitted dose curve at least 0.9, where 1 is the maximum; inactive = score below 0.9.

What was measured:
[1] = read-out: Interferon-gamma inducible Protein 10 (IP10), CXCL10 (gene 3627); assay: BSK_hDFCGF_IP10: BioMAP Diversity Plus: hDFCGF Assay for Interferon-gamma inducible Protein 10 (IP10) Biomarker Activity (AID 2283053); conditions: primary human foreskin fibroblasts; actives raise or lower the signal
Outline: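 Human foreskin fibroblast primary cells (hDFCGF system) were dosed with chemical and assayed at 24 h; IP-10 measured by ELISA. Activity fitted bidirectionally relative to DMSO negative control as baseline.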

[2] = read-out: Urokinase-type plasminogen activator receptor (uPAR), PLAUR (gene 5329); assay: BSK_CASM3C_uPAR: BioMAP Diversity Plus: CASM3C Assay for Urokinase-type plasminogen activator receptor (uPAR) Biomarker Activity (AID 2283054); conditions: primary human coronary artery smooth muscle cells; actives raise or lower the signal;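 also: cell-surface uPAR protein level quantified by ELISA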
[3] = read-out: Vascular cell adhesion molecule 1 (VCAM1), VCAM1 (gene 7412); assay: BSK_CASM3C_VCAM1: BioMAP Diversity Plus: CASM3C Assay for Vascular cell adhesion molecule 1 (VCAM1) Biomarker Activity (AID 2283055); conditions: primary human coronary artery smooth muscle cells; actives raise or lower the signal;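 also: VCAM-1 protein level quantified by ELISA on the cells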
[4] = read-out: Collagen III, COL3A1 (gene 1281); assay: BSK_hDFCGF_CollagenIII: BioMAP Diversity Plus: hDFCGF Assay for Collagen III Biomarker Activity (AID 2283056); conditions: primary human foreskin fibroblasts; actives raise or lower the signal
Outline: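 Response relative to DMSO, fitted in both directions, reflects ELISA-measured collagen III in human primary skin fibroblasts 24 h after compound addition.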

[5] = read-out: Epidermal growth factor receptor (EGFR), EGFR (gene 1956); assay: BSK_hDFCGF_EGFR: BioMAP Diversity Plus: hDFCGF Assay for Epidermal growth factor receptor (EGFR) Biomarker Activity (AID 2283057); conditions: primary human foreskin fibroblasts; actives raise or lower the signal
Outline: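 Primary human foreskin fibroblasts were exposed to compound for 24 h, after which cell-surface EGFR was quantified by ELISA. Activity was fitted bidirectionally against the DMSO negative control as baseline.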

[6] = read-out: Interleukin-8 (IL8), CXCL8 (gene 3576); assay: BSK_hDFCGF_IL8: BioMAP Diversity Plus: hDFCGF Assay for Interleukin-8 (IL8) Biomarker Activity (AID 2283058); conditions: primary human foreskin fibroblasts; actives raise or lower the signal
Outline: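 Fibroblast monolayers (human foreskin, hDFCGF) received test chemical for 24 h before ELISA detection of IL-8; either increases or decreases relative to DMSO count as activity.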

[7] = BSK_hDFCGF_Proliferation: Cell Proliferation Assessment in the BioMAP Diversity Plus: hDFCGF Assay (AID 2283059); conditions: primary human foreskin fibroblasts;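 also: curves fitted for both rise and fall of signal versus DMSO baseline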
Outline: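 Primary human foreskin fibroblasts, sub-confluent; […]; 10% TCA fix, 0.1% SRB stain, A560 total protein. Gain/loss fitted bidirectionally vs DMSO control.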

[8] = read-out: Macrophage colony-stimulating factor (MCSF), CSF1 (gene 1435); assay: BSK_hDFCGF_MCSF: BioMAP Diversity Plus: hDFCGF Assay for Macrophage colony-stimulating factor (MCSF) Biomarker Activity (AID 2283060); conditions: primary human foreskin fibroblasts; actives raise or lower the signal
Outline: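 fibroblasts (human foreskin, primary), 24 h post-dose; M-CSF by ELISA; bidirectional fit, DMSO = baseline.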

[9] = BSK_hDFCGF_SRB: Viability Assessment in the BioMAP Diversity Plus: hDFCGF Assay (AID 2283061); conditions: primary human foreskin fibroblasts;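 also: cells exposed to compound for 24 h before the read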
Outline: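 SRB-based viability read on primary human skin fibroblasts at 24 h: TCA fixation, 0.1% dye, 560 nm. Gain or loss of signal is fitted against the DMSO negative control.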

[10] = read-out: TIMP metallopeptidase inhibitor 1 (TIMP1), TIMP1 (gene 7076); assay: BSK_hDFCGF_TIMP1: BioMAP Diversity Plus: hDFCGF Assay for TIMP metallopeptidase inhibitor 1 (TIMP1) Biomarker Activity (AID 2283062); conditions: primary human foreskin fibroblasts; actives raise or lower the signal
Outline: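 Bidirectional curve fitting against DMSO baseline yielded this endpoint, based on ELISA detection of TIMP-1 in primary human foreskin fibroblasts exposed to compound for 24 h.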

[11] = read-out: Monokine induced gamma interferon (MIG), CXCL9 (gene 4283); assay: BSK_hDFCGF_MIG: BioMAP Diversity Plus: hDFCGF Assay for Monokine induced gamma interferon (MIG) Biomarker Activity (AID 2283063); conditions: primary human foreskin fibroblasts; actives raise or lower the signal
Outline: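 Endpoint derived by bidirectional fitting relative to DMSO; MIG quantified via ELISA in primary human foreskin fibroblasts harvested 24 h after dosing.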

[12] = read-out: Matrix Metallopeptidase 1 (MMP1), MMP1 (gene 4312); assay: BSK_hDFCGF_MMP1: BioMAP Diversity Plus: hDFCGF Assay for Matrix Metallopeptidase 1 (MMP1) Biomarker Activity (AID 2283064); conditions: primary human foreskin fibroblasts; actives raise or lower the signal
Outline: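 hDFCGF primary fibroblasts (human foreskin); chemical added; 24 h; MMP1 by ELISA; bidirectional fit vs DMSO.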

[13] = read-out: Vascular cell adhesion molecule 1 (VCAM1), VCAM1 (gene 7412); assay: BSK_hDFCGF_VCAM1: BioMAP Diversity Plus: hDFCGF Assay for Vascular cell adhesion molecule 1 (VCAM1) Biomarker Activity (AID 2283065); conditions: primary human foreskin fibroblasts; actives raise or lower the signal;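 as to AC50: VCAM-1 protein level quantified by ELISA after 24 h chemical exposure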
Outline: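 Measured after 24 h chemical treatment of primary human skin fibroblasts, VCAM-1 was detected by ELISA and concentration-response analysed in both directions versus DMSO vehicle.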

[14] = read-out: Plasminogen activator inhibitor-1 (PAI1), SERPINE1 (gene 5054); assay: BSK_hDFCGF_PAI1: BioMAP Diversity Plus: hDFCGF Assay for Plasminogen activator inhibitor-1 (PAI1) Biomarker Activity (AID 2283066); conditions: primary human foreskin fibroblasts; actives raise or lower the signal
Outline: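 Human foreskin fibroblasts in the hDFCGF system were dosed with compound for 24 h; PAI-1 was quantified by ELISA. Bidirectional curve fitting used DMSO as negative control and baseline.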

[15] = read-out: Intercellular Adhesion Molecule 1 (ICAM1), ICAM1 (gene 3383); assay: BSK_KF3CT_ICAM1: BioMAP Diversity Plus: KF3CT Assay for Intercellular Adhesion Molecule 1 (ICAM1) Biomarker Activity (AID 2283067); conditions: primary human keratinocytes with fibroblasts; actives raise or lower the signal
Outline: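 Bidirectional curve fitting against a DMSO baseline was applied to ICAM-1 ELISA signal from primary human skin co-cultures harvested 24 h after treatment, with SRB staining of parallel wells for overt cytotoxicity.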

[16] = read-out: Interferon-gamma inducible Protein 10 (IP10), CXCL10 (gene 3627); assay: BSK_KF3CT_IP10: BioMAP Diversity Plus: KF3CT Assay for Interferon-gamma inducible Protein 10 (IP10) Biomarker Activity (AID 2283068); conditions: primary human keratinocytes with fibroblasts; actives raise or lower the signal
Outline: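 In a primary skin co-culture of keratinocytes and fibroblasts, IP-10 is quantified by ELISA at 24 h after dosing. SRB staining of parallel wells monitors overt toxicity. Curves are fitted both directions against DMSO.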

[17] = BSK_KF3CT_SRB: Viability Assessment in the BioMAP Diversity Plus: KF3CT Assay (AID 2283069); conditions: primary human keratinocytes with fibroblasts;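 also: total protein by sulforhodamine B staining as a cytotoxicity measure; fitted for both signal gain and loss against DMSO baseline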
Outline: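 Keratinocytes co-cultured with foreskin fibroblasts (human primary); chemical added, 24 h; fix 10% TCA, stain 0.1% SRB, A560. Bidirectional fit vs DMSO.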

[18] = read-out: Interleukin-1 alpha (IL1a), IL1A (gene 3552); assay: BSK_KF3CT_IL1a: BioMAP Diversity Plus: KF3CT Assay for Interleukin-1 alpha (IL1a) Biomarker Activity (AID 2283070); conditions: primary human keratinocytes with fibroblasts; actives raise or lower the signal
Outline: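 Chemicals were dosed onto co-cultured human keratinocytes and foreskin fibroblasts, IL-1a was quantified by ELISA at 24 h, and activity was fitted in both directions relative to DMSO controls.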

[19] = read-out: TIMP metallopeptidase inhibitor 2 (TIMP2), TIMP2 (gene 7077); assay: BSK_KF3CT_TIMP2: BioMAP Diversity Plus: KF3CT Assay for TIMP metallopeptidase inhibitor 2 (TIMP2) Biomarker Activity (AID 2283071); conditions: primary human keratinocytes with fibroblasts; actives raise or lower the signal
Outline: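 Human primary keratinocyte/foreskin fibroblast co-culture dosed with chemical and sampled at 24 h. TIMP-2 levels quantified by ELISA; bidirectional fitting against DMSO negative control as baseline.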

[20] = read-out: Transforming growth factor beta 1 (TGFb1), TGFB1 (gene 7040); assay: BSK_KF3CT_TGFb1: BioMAP Diversity Plus: KF3CT Assay for Transforming growth factor beta 1 (TGFb1) Biomarker Activity (AID 2283072); conditions: primary human keratinocytes with fibroblasts; actives raise or lower the signal
Outline: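 Human keratinocyte plus foreskin fibroblast primary co-culture, dosed with chemical for 24 h. TGF-b1 quantified by ELISA. Activity fitted bidirectionally against DMSO negative control as baseline.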

Measured: AC50

CCCCOCCOCCOCc1cc2c(cc1CCC)OCO2
inactive: [1] | [3] | [5] | [6] | [10] | [11] | [13] | [14] | [15] | [16] | [17] | [18] | [19] | [20]
active: [2] 20 µM | [4] 20 µM | [7] 31 µM | [8] 12.9 µM | [9] 25.3 µM | [12] 3.97 µM

COCCO
active: [18] 0.8 µM
inactive: [1] | [2] | [3] | [4] | [5] | [6] | [7] | [8] | [9] | [10] | [11] | [12] | [13] | [14] | [16] | [17] | [18] | [19]

CCOC(=O)C(C)Oc1ccc(Oc2nc3ccc(Cl)cc3o2)cc1 (stereo unspecified)
inactive: [1] | [2] | [3] | [4] | [5] | [6] | [8] | [9] | [10] | [11] | [13] | [14] | [16] | [17] | [18] | [19]
active: [7] 13.2 µM | [12] 20 µM

CCSC(=O)N(CC(C)C)CC(C)C
inactive: [1] | [2] | [3] | [4] | [6] | [7] | [8] | [9] | [10] | [11] | [12] | [13] | [14] | [16] | [17] | [18] | [19]
active: [5] 5.32 µM

CCOC(=O)c1ccc(O)cc1
inactive: [1] | [2] | [3] | [4] | [5] | [6] | [7] | [8] | [9] | [10] | [11] | [12] | [13] | [14] | [16] | [17] | [18] | [19]

CCCCCCC(C)OC(=O)COc1nc(F)c(Cl)c(N)c1Cl (stereo unspecified)
inactive: [2] | [5] | [16]
active: [1] 13.5 µM | [3] 32.8 µM | [4] 20 µM | [6] 29.6 µM | [7] 6.82 µM | [8] 13.8 µM | [9] 14.9 µM | [10] 26 µM | [11] 15 µM | [12] 30.3 µM | [13] 13.4 µM | [14] 25.8 µM | [17] 30.4 µM | [18] 33.3 µM | [19] 31.6 µM

CC(=O)S[C@@H]1CC2=CC(=O)CC[C@]2(C)[C@H]2CC[C@@]3(C)[C@@H](CC[C@@]34CCC(=O)O4)[C@H]12
active: [1] 29.9 µM | [3] 16.8 µM | [6] 30.6 µM | [7] 20 µM | [8] 10.6 µM | [9] 26.7 µM | [11] 31.2 µM | [12] 31.3 µM | [14] 10.3 µM | [16] 33.4 µM | [18] 30.7 µM
inactive: [2] | [4] | [5] | [10] | [13] | [17] | [19] | [20]

CCN(Cc1c(F)cccc1Cl)c1c([N+](=O)[O-])cc(C(F)(F)F)cc1[N+](=O)[O-]
inactive: [3] | [4] | [5] | [6] | [8] | [9] | [10] | [13] | [14] | [17] | [19]
active: [1] 30.6 µM | [2] 13.2 µM | [7] 4.89 µM | [11] 20 µM | [12] 9.24 µM | [16] 2.54 µM | [18] 8.48 µM

CCOC(=O)[C@H](C)Oc1ccc(Oc2nc3ccc(Cl)cc3o2)cc1
active: [4] 3.97 µM | [7] 24.9 µM | [9] 0.508 µM | [16] 25.3 µM
inactive: [1] | [2] | [3] | [5] | [6] | [8] | [10] | [11] | [12] | [13] | [14] | [17] | [18] | [19]

CN(C)C(=O)Nc1ccc(Cl)c(Cl)c1
inactive: [1] | [2] | [3] | [4] | [5] | [6] | [7] | [8] | [9] | [10] | [11] | [12] | [13] | [14] | [16] | [17] | [18] | [19]

COC(=O)c1cccc(C)c1S(=O)(=O)NC(=O)Nc1nc(OCC(F)(F)F)nc(N(C)C)n1
inactive: [1] | [2] | [3] | [4] | [5] | [6] | [7] | [8] | [9] | [10] | [11] | [12] | [13] | [14] | [16] | [17] | [18] | [19] | [20]

CCCCC(CC)COC(=O)c1ccccc1C(=O)O (stereo unspecified)
active: [1] 11 µM | [8] 9.84 µM | [11] 13.8 µM | [13] 10.2 µM
inactive: [2] | [3] | [4] | [5] | [6] | [7] | [9] | [10] | [12] | [14] | [16] | [17] | [18] | [19] | [20]

COC(=O)c1ccccc1S(=O)(=O)NC(=O)Nc1nc(OC(F)F)cc(OC(F)F)n1
inactive: [1] | [2] | [3] | [4] | [5] | [6] | [7] | [8] | [9] | [10] | [11] | [12] | [13] | [14] | [16] | [17] | [18] | [19] | [20]
